Compounds without any hit were thinned out: in the full panel of roughly 79,000, 15% have a hit. Unmarked numbers belong to inactive results. Active and inactive are the calls of the source. Cut-off read from the data, not from the text of the source: active = growth inhibition above about 70%; inactive = the rest.
What was measured:
[1] = NCI Yeast Anticancer Drug Screen. Data for the mec2-1 strain (AID 157); conditions: S. cerevisiae mec2-1 strain, stronger effect = higher value
Summary of the method: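 Readout is yeast growth inhibition, normalised to vehicle-treated controls, in the mec2-1 strain exposed to compound.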

[2] = NCI Yeast Anticancer Drug Screen. Data for the sgs1 mgt1 strain (AID 161);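 note: 0% = growth of cultures given vehicle only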; conditions: S. cerevisiae sgs1 mgt1 strain, stronger effect = higher value
Summary of the method: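 Yeast cells carrying a defined DNA-repair defect were exposed to test compounds. Growth inhibition was measured relative to vehicle-treated controls.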

[3] = NCI Yeast Anticancer Drug Screen. Data for the CLN2oe strain (AID 163);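 note: 0% = growth of vehicle-only control cultures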; conditions: S. cerevisiae CLN2oe strain, stronger effect = higher value
Summary of the method: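 Values reflect how much compound exposure reduced yeast growth, referenced to vehicle-exposed cells. Assay organism is a strain with a defined genetic change affecting cell-cycle control.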

[4] = NCI Yeast Anticancer Drug Screen. Data for the cln2 rad14 strain (AID 165);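 note: 0% = growth equal to vehicle treated cultures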; conditions: S. cerevisiae cln2 rad14 strain, stronger effect = higher value
Summary of the method: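 Relative to vehicle controls, growth inhibition of compound-treated cln2 rad14 yeast was recorded.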

[5] = NCI Yeast Anticancer Drug Screen. Data for the bub3 strain (AID 167); conditions: S. cerevisiae bub3 mutant strain, stronger effect = higher value
Summary of the method: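 Part of a panel of yeast mutants defective in DNA damage repair or cell cycle regulation. Each strain is grown with compound, and inhibition is calculated relative to solvent-treated cultures.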

[6] = NCI Yeast Anticancer Drug Screen. Data for the wt2 strain (AID 169);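 note: 0% = growth of vehicle-treated yeast cultures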; conditions: S. cerevisiae wt2 strain growth inhibition, stronger effect = higher value
Summary of the method: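 Values express reduction in yeast growth under compound treatment, referenced to vehicle-treated cells.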

[7] = NCI Yeast Anticancer Drug Screen. Data for the mlh1 strain (AID 171);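 note: 0% = growth of vehicle-treated control cultures of the same strain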; conditions: S. cerevisiae mlh1 strain growth inhibition, stronger effect = higher value
Summary of the method: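 Steps: expose the defined-mutant yeast strain to compound; expose a parallel culture to vehicle; measure growth; express compound effect as inhibition relative to the vehicle culture.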

[8] = NCI Yeast Anticancer Drug Screen. Data for the sgs1 strain (AID 173);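 note: 0% = growth of vehicle-only control cultures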; conditions: S. cerevisiae sgs1 mutant, stronger effect = higher value
Summary of the method: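 Treat defined-mutant yeast with compound; measure growth; calculate inhibition relative to vehicle-treated cells.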

[9] = NCI Yeast Anticancer Drug Screen. Data for the mlh1 rad18 strain (AID 175); conditions: S. cerevisiae mlh1 rad18 strain growth inhibition, stronger effect = higher value
Summary of the method: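 Test agents were incubated with a yeast strain of defined genotype (DNA damage repair defect). Inhibition of growth was derived by comparison with vehicle-exposed cultures.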

[10] = NCI Yeast Anticancer Drug Screen. Data for the rad52 strain (AID 147);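 note: 0% = growth of vehicle-treated control cultures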; conditions: S. cerevisiae rad52 mutant growth inhibition, stronger effect = higher value
Summary of the method: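 Screen used a yeast mutant impaired in DNA repair. After compound exposure, growth was measured. Values reflect inhibition compared with vehicle-treated cells.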

[11] = NCI Yeast Anticancer Drug Screen. Data for the wt1 strain (AID 149);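 note: 0% = growth of vehicle-treated wt1 cultures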; conditions: S. cerevisiae wt1 strain (SPY 50644) growth inhibition, stronger effect = higher value
Summary of the method: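 The wt1 strain was treated with compounds, and growth was compared with vehicle-treated cultures to give inhibition.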

[12] = NCI Yeast Anticancer Drug Screen. Data for the rad50EPP+ strain (AID 151);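 note: 0% = growth of vehicle-treated control cultures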; conditions: S. cerevisiae rad50 mutant strain, stronger effect = higher value
Summary of the method: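 Exposing the rad50EPP+ strain to each compound, growth was compared with vehicle-only cultures to give inhibition.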

[13] = NCI Yeast Anticancer Drug Screen. Data for the mgt1 strain (AID 153); conditions: S. cerevisiae mgt1 mutant growth inhibition, stronger effect = higher value
Summary of the method: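 Genetically defined yeast (mgt1) treated with compound; inhibition of growth expressed against vehicle-treated controls.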

[14] = NCI Yeast Anticancer Drug Screen. Data for the rad50 strain (AID 155);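 note: 0% = growth of vehicle-only cultures of the same strain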; conditions: S. cerevisiae rad50 strain growth inhibition, stronger effect = higher value
Summary of the method: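 Cells are treated with compound, grown, and their growth is then scored against vehicle-only cultures of the same repair-deficient yeast strain.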

[15] = NCI Yeast Anticancer Drug Screen. Data for the rad14 strain (AID 159);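 note: 0% = growth of vehicle-treated control cultures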; conditions: S. cerevisiae rad14 strain growth inhibition, stronger effect = higher value
Summary of the method: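 Readout: yeast growth inhibition, referenced to vehicle-only cultures. Strain bears a defined alteration in DNA damage repair.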

[16] = NCI Yeast Anticancer Drug Screen. Data for the rad18 strain (AID 177); conditions: S. cerevisiae rad18 mutant growth inhibition, stronger effect = higher value
Summary of the method: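 A genetically defined yeast mutant impaired in DNA damage repair was treated with test compounds, then its growth was measured against cultures receiving vehicle alone.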

[17] = at 5.0 µM (retest, dose inferred, filed as 0.5)
[18] = at 50.0 µM (retest, dose inferred, filed as 5.0)

CCCCCCCCCCCCCCN
growth inhibition [1, 17]: 100% (active)
growth inhibition ([1]; at 11.0 µM): -9%
growth inhibition ([1]; at 33.0 µM): 38%
growth inhibition [1, 18]: 96% (active)
growth inhibition ([1]; at 50.0 µM): 92.1% (active)
growth inhibition ([1]; at 100.0 µM): 99% (active)
growth inhibition [2, 17]: -20%
growth inhibition [2, 18]: 99% (active)
growth inhibition ([2]; at 50.0 µM): 90.8% (active)
growth inhibition ([3]; at 1.2 µM): 6%
growth inhibition ([3]; at 3.7 µM): 6%
growth inhibition ([3]; at 11.0 µM): -14%
growth inhibition ([3]; at 33.0 µM): 37%
growth inhibition ([3]; at 100.0 µM): 98% (active)
growth inhibition [4, 17]: 24%
growth inhibition [4, 18]: 99% (active)
growth inhibition ([4]; at 50.0 µM): 88.2% (active)
growth inhibition ([5]; at 1.2 µM): 25%
growth inhibition ([5]; at 3.7 µM): 7%
growth inhibition [5, 17]: 31%
growth inhibition ([5]; at 11.0 µM): 21%
growth inhibition ([5]; at 33.0 µM): 58%
growth inhibition [5, 18]: 99% (active)
growth inhibition ([5]; at 50.0 µM): 90.7% (active)
growth inhibition ([5]; at 100.0 µM): 98% (active)
growth inhibition ([6]; at 1.2 µM): 3%
growth inhibition ([6]; at 3.7 µM): -1%
growth inhibition ([6]; at 11.0 µM): 4%
growth inhibition ([6]; at 33.0 µM): 27%
growth inhibition ([6]; at 100.0 µM): 99% (active)
growth inhibition ([7]; at 1.2 µM): -3%
growth inhibition ([7]; at 3.7 µM): 8%
growth inhibition ([7]; at 11.0 µM): 2%
growth inhibition ([7]; at 33.0 µM): 16%
growth inhibition ([7]; at 100.0 µM): 98% (active)
growth inhibition ([8]; at 1.2 µM): 10%
growth inhibition ([8]; at 3.7 µM): 16%
growth inhibition ([8]; at 11.0 µM): 19%
growth inhibition ([8]; at 33.0 µM): 65%
growth inhibition ([8]; at 100.0 µM): 98% (active)
growth inhibition [9, 17]: 100% (active)
growth inhibition [9, 18]: 97% (active)
growth inhibition ([9]; at 50.0 µM): 91.2% (active)

OC(Cc1cccc2ccccc12)CN1CCC(c2ccccc2)CC1 (stereo unspecified)
growth inhibition ([10]; at 1.2 µM): 52%
growth inhibition ([10]; at 3.7 µM): 66%
growth inhibition ([10]; at 11.0 µM): 69%
growth inhibition ([10]; at 33.0 µM): 91% (active)
growth inhibition ([10]; at 100.0 µM): 97% (active)
growth inhibition ([11]; at 1.2 µM): 12%
growth inhibition ([11]; at 3.7 µM): 28%
growth inhibition ([11]; at 11.0 µM): 34%
growth inhibition ([11]; at 33.0 µM): 61%
growth inhibition ([11]; at 100.0 µM): 75% (active)
growth inhibition ([12]; at 1.2 µM): 24%
growth inhibition ([12]; at 3.7 µM): 5%
growth inhibition ([12]; at 11.0 µM): 23%
growth inhibition ([12]; at 33.0 µM): 38%
growth inhibition ([12]; at 100.0 µM): 60%
growth inhibition ([13]; at 1.2 µM): 64%
growth inhibition ([13]; at 3.7 µM): 72% (active)
growth inhibition ([13]; at 11.0 µM): 81% (active)
growth inhibition ([13]; at 33.0 µM): 96% (active)
growth inhibition ([13]; at 100.0 µM): 99% (active)
growth inhibition ([14]; at 1.2 µM): 6%
growth inhibition ([14]; at 3.7 µM): 53%
growth inhibition [14, 17]: 55%
growth inhibition ([14]; at 11.0 µM): 66%
growth inhibition ([14]; at 33.0 µM): 86% (active)
growth inhibition [14, 18]: 68%
growth inhibition ([14]; at 50.0 µM): 86.7% (active)
growth inhibition ([14]; at 100.0 µM): 96% (active)
growth inhibition ([1]; at 1.2 µM): 17%
growth inhibition ([1]; at 3.7 µM): 26%
growth inhibition [1, 17]: 13%
growth inhibition ([1]; at 11.0 µM): 50%
growth inhibition ([1]; at 33.0 µM): 86% (active)
growth inhibition [1, 18]: 57%
growth inhibition ([1]; at 50.0 µM): 45.7%
growth inhibition ([1]; at 100.0 µM): 97% (active)
growth inhibition ([15]; at 1.2 µM): 71% (active)
growth inhibition ([15]; at 3.7 µM): 75% (active)
growth inhibition ([15]; at 11.0 µM): 89% (active)
growth inhibition ([15]; at 33.0 µM): 97% (active)
growth inhibition ([15]; at 100.0 µM): 98% (active)
growth inhibition [2, 17]: 51%
growth inhibition [2, 18]: 41%
growth inhibition ([2]; at 50.0 µM): 71.2% (active)
growth inhibition [4, 17]: 58%
growth inhibition [4, 18]: 76% (active)
growth inhibition ([4]; at 50.0 µM): 74.2% (active)
growth inhibition ([5]; at 1.2 µM): 39%
growth inhibition ([5]; at 3.7 µM): 41%
growth inhibition [5, 17]: 64%
growth inhibition ([5]; at 11.0 µM): 54%
growth inhibition ([5]; at 33.0 µM): 79% (active)
growth inhibition [5, 18]: 87% (active)
growth inhibition ([5]; at 50.0 µM): 69.2%
growth inhibition ([5]; at 100.0 µM): 97% (active)
growth inhibition ([6]; at 1.2 µM): 50%
growth inhibition ([6]; at 3.7 µM): 52%
growth inhibition ([6]; at 11.0 µM): 72% (active)
growth inhibition ([6]; at 33.0 µM): 84% (active)
growth inhibition ([6]; at 100.0 µM): 97% (active)
growth inhibition ([7]; at 1.2 µM): 31%
growth inhibition ([7]; at 3.7 µM): 38%
growth inhibition ([7]; at 11.0 µM): 48%
growth inhibition ([7]; at 33.0 µM): 84% (active)
growth inhibition ([7]; at 100.0 µM): 98% (active)
growth inhibition ([8]; at 1.2 µM): 60%
growth inhibition ([8]; at 3.7 µM): 59%
growth inhibition ([8]; at 11.0 µM): 67%
growth inhibition ([8]; at 33.0 µM): 83% (active)
growth inhibition ([8]; at 100.0 µM): 97% (active)
growth inhibition [9, 17]: 74% (active)
growth inhibition [9, 18]: 89% (active)
growth inhibition ([9]; at 50.0 µM): 69.8%
growth inhibition ([16]; at 1.2 µM): 30%
growth inhibition ([16]; at 3.7 µM): 38%
growth inhibition ([16]; at 11.0 µM): 54%
growth inhibition ([16]; at 33.0 µM): 65%
growth inhibition ([16]; at 100.0 µM): 87% (active)

— PubChem BioAssay (NCI)
